Laboratory results: PMC4336329 (PLoS ONE, 2015)
In all, about 310,000 compounds went through this assay and about 2,200 (0.71%) showed an effect of 50% or more. Effects have a minus sign here. The full list was thinned out, with strong results kept by preference.

Target: human ether-à-go-go-related gene (hERG) potassium channel (human, UniProt Q12809)
Experiment: primary screen, population patch clamp on CHO cells stably expressing hERG; higher = less effect of the substance

Sequence of human ether-à-go-go-related gene (hERG) potassium channel (Q12809 whole entry, looked up): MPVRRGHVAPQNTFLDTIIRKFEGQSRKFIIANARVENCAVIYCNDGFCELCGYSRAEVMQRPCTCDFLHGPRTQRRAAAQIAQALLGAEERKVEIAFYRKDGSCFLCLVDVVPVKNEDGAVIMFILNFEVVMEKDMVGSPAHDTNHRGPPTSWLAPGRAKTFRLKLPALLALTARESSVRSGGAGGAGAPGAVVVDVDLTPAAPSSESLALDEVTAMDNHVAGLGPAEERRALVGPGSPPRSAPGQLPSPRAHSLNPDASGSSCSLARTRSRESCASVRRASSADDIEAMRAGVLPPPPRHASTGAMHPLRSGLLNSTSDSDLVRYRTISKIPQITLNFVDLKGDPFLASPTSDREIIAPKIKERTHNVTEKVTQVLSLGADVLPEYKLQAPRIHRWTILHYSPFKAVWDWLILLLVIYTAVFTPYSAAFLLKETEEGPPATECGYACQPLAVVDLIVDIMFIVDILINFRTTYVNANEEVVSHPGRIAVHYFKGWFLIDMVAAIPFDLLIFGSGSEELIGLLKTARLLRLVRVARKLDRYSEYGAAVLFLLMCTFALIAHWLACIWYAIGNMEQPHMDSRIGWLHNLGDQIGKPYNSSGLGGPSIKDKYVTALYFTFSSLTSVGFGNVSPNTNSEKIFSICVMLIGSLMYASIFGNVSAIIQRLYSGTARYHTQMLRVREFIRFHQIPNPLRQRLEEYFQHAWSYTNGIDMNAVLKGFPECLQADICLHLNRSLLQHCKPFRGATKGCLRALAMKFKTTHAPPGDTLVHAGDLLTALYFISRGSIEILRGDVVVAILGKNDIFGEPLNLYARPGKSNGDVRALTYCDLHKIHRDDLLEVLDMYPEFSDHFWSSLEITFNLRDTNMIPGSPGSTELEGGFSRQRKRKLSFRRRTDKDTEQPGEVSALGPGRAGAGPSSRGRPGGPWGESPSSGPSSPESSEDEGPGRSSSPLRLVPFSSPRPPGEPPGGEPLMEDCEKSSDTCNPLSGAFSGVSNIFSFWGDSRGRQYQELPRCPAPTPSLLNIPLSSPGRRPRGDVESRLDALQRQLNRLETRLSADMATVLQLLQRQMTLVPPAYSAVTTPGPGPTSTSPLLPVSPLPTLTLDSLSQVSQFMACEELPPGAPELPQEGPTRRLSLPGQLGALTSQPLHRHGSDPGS

| SMILES | hERG current change (%, negative = inhibition) at 1uM [%] |
| --- | --- |
| CCCc1[nH]n(-c2nc3ccccc3s2)c(=O)c1C=NCCCN(CC)CC | -57.6 |
| COc1ccc(C(=O)NCCCn2ccnc2)cc1[N+](=O)[O-] | 3.98 |
| O=C(NC1CCCC1)C(c1ccccn1)N(Cc1ccccc1F)C(=O)c1csnn1 (stereo not drawn) | 10.7 |
| O=C(NCCCN1CCN(c2ccccc2F)CC1)Nc1ccc(F)cc1 | -47.6 |
| Cc1nc2scc(C)n2c(=O)c1S(=O)(=O)Nc1ccc(N2CCOCC2)cc1 | 5.65 |
| O=C(NCCCn1ccnc1)/C(=C\c1cccs1)NC(=O)c1ccccc1 | -19.1 |
| COc1ccc(C(=O)N2CCC(C(=O)Nc3ccc(C)cc3)CC2)cc1 | -31.9 |
| COc1ccc(-c2nc(-c3ccc4c(c3)OCO4)[nH]c2-c2ccc(OC)cc2)cc1 | 14.7 |
| O=[N+]([O-])c1cc([N+](=O)[O-])c2nonc2c1Nc1ccc(O)cc1 | 2.03 |
| CC1CN(C(=O)CCC(=O)NCCCN2CCN(Cc3ccccc3)CC2)c2cc(Cl)ccc2O1 (stereo not drawn) | -68.1 |
| O=c1[nH]c(=O)n(CCC2=CCCCC2)c(O)c1C=NCc1cccnc1 | 9.06 |
| COc1cccc(NC(=O)CN2CCN(CC(=O)Nc3ccc(F)cc3)CC2)c1 | -90.6 |
| O=C1OCCC1Sc1nc2ccccc2c(=O)n1Cc1ccccc1 (stereo not drawn) | -64.6 |
| CCOc1ccc(C(=O)Nc2c(C(=O)N3CCC(N4CCCCC4)CC3)oc3ccccc23)cc1 | -82 |
| O=C(c1cccc(C(F)(F)F)c1)N1CCN(CCc2ccccc2)CC1 | 1.81 |
| CC(C)=CCCC(C)CN1CCC(n2nccc2NC(=O)c2ccccc2)CC1 (stereo not drawn) | -52.2 |
| CCc1ccc(NC(=O)CSCc2nc(N)nc(Nc3ccccc3CC)n2)cc1 | 10.9 |
| Cc1ccc(S(=O)(=O)N(CC(=O)NCc2cccnc2)C2CCCCC2)cc1 | -30.3 |
| CC(C)CC(C)NC(=O)c1ccc(C(F)(F)F)cc1 (stereo not drawn) | 10.6 |
| CCOC(=O)C(C)n1cnc2c(nnn2Cc2ccc(C)cc2)c1=O (stereo not drawn) | 11.6 |
| CCOC(=O)C1CCCN(CC(O)COC(c2ccccc2)c2ccccc2)C1 (stereo not drawn) | -78.8 |
| O=C(Cc1c(F)cccc1Cl)OCN1C(=O)c2ccccc2C1=O | 17.4 |
| CCOC(=O)N1CCC(NC(=O)c2cc(C(=O)Nc3ccc(OC)c(OC)c3)ccc2CO)CC1 | 4.41 |
| COc1ccc(/C=C2\CCCC3C2=NN(C(=O)CSc2ncn[nH]2)C3c2ccc(OC)cc2)cc1 (stereo not drawn) | 16.5 |

| SMILES | hERG current change (%, negative = inhibition) at 1uM [%] |
| --- | --- |
| COc1ccccc1COCC(O)CNCC1(N2CCCCC2)CCCCC1.O=C(O)C(=O)O (stereo not drawn) | 0.206 |
| COCCN(C(=O)c1csnn1)C(C(=O)NC1CCCC1)c1ccccc1F (stereo not drawn) | 12.6 |
| COc1cc(S(=O)(=O)N2CCN(C(=O)c3ccco3)CC2)ccc1Cl | 8.83 |
| COc1ccc(Cc2nc3ccc(C(=O)NC(C)c4cn(C)nc4C)cc3o2)cc1 (stereo not drawn) | 9.59 |
| Cc1cc(C)cc(NC(=S)NC2CC3CCCC(C2)N3C2CC2)c1 (stereo not drawn) | -32 |
| O=C(c1cncc(Br)c1)N1CCN(c2ccc(N3CCOCC3)nn2)CC1 | 9.87 |
| OCCC1CN(Cc2ccn[nH]2)CCN1Cc1ccc(F)c(F)c1 (stereo not drawn) | 8.07 |
| CN(C)c1ccc(-c2noc(C3CCN(S(=O)(=O)c4cccc(C(=O)O)c4)CC3)n2)cc1 | 13.6 |
| Cc1ccc(Cl)cc1S(=O)(=O)N1CCC(C(=O)NC2CCN(Cc3ccccc3)CC2)CC1 | -66.1 |
| Cc1ccccc1CC1(CO)CCCN(C(=O)c2cc(Cl)ccc2F)C1 (stereo not drawn) | 14.5 |
| O=P1(O)C=C(c2ccccc2)OC(c2ccccc2)=C1 | 14.1 |
| CCOc1ccc(NC(=O)CN(C)C(=O)c2ccc(-c3ccc(C(C)=O)cc3)o2)cc1OCC | 10.5 |
| O=C(N/C(=C/c1ccc(F)cc1)C(=O)N1CCCC1)c1ccccc1 | 25.3 |
| COc1ccc(CC(=O)OCC(=O)N2CCCc3ccccc32)cc1 | 7.67 |
| c1nc(NCC2(N3CCOCC3)CCCCC2)c2ccsc2n1 | -54.5 |
| O=C1CN(c2ccccc2)C(=S)N1C(=O)c1ccccc1 | 13.5 |
| N#Cc1ccc(OCC(=O)N2CCN(S(=O)(=O)c3ccc(Cl)s3)CC2)cc1 | -22.7 |
| [O-][Cl+3]([O-])([O-])[O-].c1ccc(-c2[nH]c(-c3ccccc3)[n+](CC3CO3)c2-c2ccccc2)cc1 (stereo not drawn) | -2.8 |
| CCOc1ccc(NS(=O)(=O)c2ccc(SC)cc2)cc1 | 0.548 |
| COCCn1ccc2c(OCC(=O)NCCc3ccccc3)cccc2c1=O | 0.744 |
| CCOC(=O)c1c(NC(=O)C(NCCN(C)C)c2ccccc2)sc2c1CCCC2 (stereo not drawn) | -77.2 |
| Fc1ccc(-n2cc(CNCCc3ccccn3)c(-c3ccccc3Cl)n2)cc1 | -78.2 |
| O=C(CCCCCBr)N1CCC(CC2CC(c3ccc(Cl)cc3)=NO2)(C(=O)NCC2CCCCC2)CC1 (stereo not drawn) | -37.5 |
| COc1ccc(COCC(O)CN2CCC(CN3C(=O)c4cccc5cccc(c45)C3=O)CC2)cc1OC.Cl (stereo not drawn) | -20.2 |

| SMILES | hERG current change (%, negative = inhibition) at 1uM [%] |
| --- | --- |
| O=C(c1cc(-c2ccc(Cl)cc2)n(-c2ccc(Cl)c(Cl)c2)n1)N1CCOCC1 | 5.69 |
| COc1cccc(CNC(=O)Cc2nc3nc(C)cc(C)n3n2)c1 | 14.5 |
| CSc1cccc(CN2CCC(CO)(Cc3cccc(C(F)(F)F)c3)CC2)c1 | -35.9 |
| CCOC(=O)C1(CCOc2ccccc2)CCN(Cc2cnc(SC)nc2)CC1 | -28.4 |
| COc1ccc(C(=O)C2CCCN(C3Cc4ccccc4C3)C2)cc1OC (stereo not drawn) | -33.2 |
| CCOC(=O)C1CCN(C2CC(=O)N(c3ccc(OCC)cc3)C2=O)CC1 (stereo not drawn) | 2.22 |
| Cc1ccc(-n2nnnc2SCC(=O)Nc2ccccc2-c2ccccc2)cc1C | 2.73 |
| NC(=O)CSc1nc2c(c(=O)n1-c1ccccc1)C1(CCCCC1)Cc1ccccc1-2 | 16.4 |
| CC(C)n1c(O)c(N=Nc2ccc(Cl)nn2)c2ccccc21 | 10.7 |
| CCOC(=O)C(Cc1ccccc1)(NC(C)=O)C(=O)OCC | 14.4 |
| COc1cc2c(cc1OC)CN(CCC(C)c1ccc(Cl)cc1)CC2.O=C(O)/C=C\C(=O)O (stereo not drawn) | -50.5 |
| Cc1ccc(-c2nnc3n2CCCCC3)cc1 | 0.609 |
| CC(=O)c1ccc2c(c1)OCCOCCOc1ccccc1OCCOCCO2 | -82.5 |
| CCOc1cc(/C=N/NC(=O)c2cccnc2)cc(Br)c1OCC(N)=O | -69.4 |
| COc1ccc(/C=C(/NC(=O)c2ccc(C)cc2)C(=O)NCc2ccncc2)cc1 | -21.3 |
| CC(C)(C)OC(=O)N[C@@H](Cc1ccccc1)C(=O)N1CCC(C(=O)N[C@@H](Cc2c[nH]c3ccccc23)C(=O)O)CC1 | 15 |
| NC(=O)c1ccc(NC(=O)c2cc(S(=O)(=O)N3CCCCC3)ccc2N2CCOCC2)cc1 | 13.4 |
| Cc1ccc(C(=O)NC2CCN(C(=O)Nc3ccc(F)cc3)CC2)cc1 | 8.68 |
| COCCCn1c(C(=O)N2CCOCC2)cc2c(=O)n3ccccc3nc21 | 3.13 |
| COc1ccc(N(C(=O)/C=C/c2ccc(OC)c(OC)c2)C2=CC3CCC(C2)N3C)cc1.Cl (stereo not drawn) | -42.8 |
| C/C(=N\NC(=O)c1cccc(Br)c1)c1cccc(NC(=O)c2ccc(C)o2)c1 | 2.01 |
| O=C(CN1CCOCC1)Nc1ncc(Br)cc1Br | 4.34 |
| CCN1CCN(CCC(=O)Nc2cccc(C)c2)CC1.Cl | 9.56 |
| Cc1cc(OCCN2CCC(Cc3ccccc3)CC2)ccc1[N+](=O)[O-].O=C(O)C(=O)O | -53.5 |

| SMILES | hERG current change (%, negative = inhibition) at 1uM [%] |
| --- | --- |
| O=C1N(Cc2cccc(Cl)c2)C[C@@H]2C[C@@H](c3cccc4cccnc34)N3CCC[C@@]123 | -63.8 |
| Cn1c(CN2CCCCC2)nc2cc(NS(=O)(=O)c3ccc(Cl)cc3)ccc21 | -9.75 |
| CCOC(=O)CCNC(=O)N1CCCC(CNS(=O)(=O)Cc2ccccc2)C1 (stereo not drawn) | 8.76 |
| COc1ccc(CC(=O)Nc2c(C(=O)N3CCN(c4ncccn4)CC3)oc3ccccc23)cc1 | -21.4 |
| CCOc1ccc(-n2c(-c3ccc(OC)cc3)c[n+]3c2CCCCC3)cc1.[Br-] | -39.1 |
| Cc1ccc([N+](=O)[O-])cc1NC(=O)c1ccccc1 | 0.0028 |
| C=C(C)CSc1nc(N)c2c(C)c(C)sc2n1 | 10.3 |
| CSCCCN1CCC(n2nccc2NC(=O)CCCc2ccccc2)CC1 | -28.5 |
| O=C(Nc1ccc2oc(-c3ccc4ccccc4c3)nc2c1)c1ccc2c(c1)OCCO2 | 16.3 |
| N#Cc1cnn2c(-c3cccc(C(F)(F)F)c3)ccnc12 | 1.86 |
| O=C(NCc1ccon1)c1ccc(OC2CCN(CCc3ccccc3)CC2)cc1 | -26 |
| Clc1ccc(SCCOCCN2CCCCCC2)cc1.O=C(O)C(=O)O | -20.6 |
| COc1ccc(-c2nc(=S)[nH][nH]2)cc1OC | 10.4 |
| CCc1cc2c(=O)c(-c3nc4ccccc4n3C)c(CCCC(=O)O)oc2cc1OC(=O)C(C)(C)C | 14.8 |
| O=C1NC(=O)C(CCc2ccncc2)(CCc2ccncc2)C(=O)N1CCc1ccc(F)cc1 | -77.1 |
| N#Cc1cccc(NC(=O)c2ccc(S(=O)(=O)N3CCOCC3)cc2)c1 | 0.709 |
| CC(NC(=O)COC(=O)/C=C/c1ccco1)c1ccccc1 (stereo not drawn) | 8.61 |
| O=C(CCCNC(=O)/C(=C/c1ccc(Br)cc1)NC(=O)c1ccccc1)OCc1ccccc1 | -2.58 |
| CCCN1CCC(=O)N([C@H](CSc2ccc(C)cc2)c2ccccc2)CC1 | -76.3 |
| COc1cc(/C=N/N2CCN(Cc3ccc(Cl)cc3)CC2)cc(Br)c1O | 9.38 |
| Cn1c(-[n+]2c(-c3ccccc3)cc(-c3ccccc3)cc2-c2ccccc2)nc2c([N+](=O)[O-])cccc21.[I-] | -6.1 |
